Data reported in paper PMC5540273 (PLoS ONE, 2017).

Legend:
Settings in all cases: concentration: 1 μM, replicates: in singlicate; n = 1
FLT1 = test system: FLT1
FLT3-autoinhibited = test system: FLT3-autoinhibited
FLT3 = test system: FLT3
FLT4 = test system: FLT4
FRK = test system: FRK
FYN = test system: FYN
GAK = test system: GAK
GCN2(Kin.Dom.2,S808G) = test system: T1, GCN2(Kin.Dom.2,S808G)
T1 construct: gene EIF2AK4

GRK1 = test system: GRK1
GRK2 = test system: T2, GRK2
T2 construct: gene ADRBK1

GRK3 = test system: T3, GRK3
T3 construct: gene ADRBK2

GRK4 = test system: GRK4
GRK7 = test system: GRK7
GSK3A = test system: GSK3A
GSK3B = test system: GSK3B
HASPIN = test system: T4, HASPIN
T4 construct: gene GSG2

HCK = test system: HCK
HIPK1 = test system: HIPK1
HIPK2 = test system: HIPK2
HIPK3 = test system: HIPK3
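Also: KINOMEscan kinase panel screen.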

COc1ccc(Nc2nccc(NCCNC(=O)Nc3cc(C)ccc3C)n2)cc1 [GSK1379899]
%Inh (FLT1): 29%
%Inh (FLT3-autoinhibited): 2%
%Inh (FLT3): 0%
%Inh (FLT4): 8%
%Inh (FRK): 0%
%Inh (FYN): 0%
%Inh (GAK): 0%
%Inh (GCN2(Kin.Dom.2,S808G)): 4%
%Inh (GRK1): 0%
%Inh (GRK2): 0%
%Inh (GRK3): 0%
%Inh (GRK4): 12%
%Inh (GRK7): 0%
%Inh (GSK3A): 0%
%Inh (GSK3B): 0%
%Inh (HASPIN): 0%
%Inh (HCK): 78%
%Inh (HIPK1): 0%
%Inh (HIPK2): 0%
%Inh (HIPK3): 0%

Cn1cnc2c(N)ncnc21 [SKF-97623]
%Inh (FLT1): 0%
%Inh (FLT3-autoinhibited): 100%
%Inh (FLT3): 0%
%Inh (FLT4): 0%
%Inh (FRK): 0%
%Inh (FYN): 0%
%Inh (GAK): 0%
%Inh (GCN2(Kin.Dom.2,S808G)): 27%
%Inh (GRK1): 0%
%Inh (GRK2): 29%
%Inh (GRK3): 26%
%Inh (GRK4): 21%
%Inh (GRK7): 0%
%Inh (GSK3A): 0%
%Inh (GSK3B): 0%
%Inh (HASPIN): 0%
%Inh (HCK): 0%
%Inh (HIPK1): 0%
%Inh (HIPK2): 11%
%Inh (HIPK3): 0%

FC(F)(F)c1ccccc1-c1cc(-c2c[nH]nc2-c2ccccn2)ccn1 [GW679396]
%Inh (FLT1): 18%
%Inh (FLT3-autoinhibited): 0%
%Inh (FLT3): 0%
%Inh (FLT4): 0%
%Inh (FRK): 17%
%Inh (FYN): 0%
%Inh (GAK): 27%
%Inh (GCN2(Kin.Dom.2,S808G)): 0%
%Inh (GRK1): 0%
%Inh (GRK2): 0%
%Inh (GRK3): 14%
%Inh (GRK4): 0%
%Inh (GRK7): 0%
%Inh (GSK3A): 2%
%Inh (GSK3B): 12%
%Inh (HASPIN): 0%
%Inh (HCK): 0%
%Inh (HIPK1): 0%
%Inh (HIPK2): 0%
%Inh (HIPK3): 17%

Cc1ccccc1-c1cc(-c2c[nH]nc2-c2ccccn2)ccn1 [GW680061]
%Inh (FLT1): 6%
%Inh (FLT3-autoinhibited): 0%
%Inh (FLT3): 0%
%Inh (FLT4): 11%
%Inh (FRK): 13%
%Inh (FYN): 18%
%Inh (GAK): 11%
%Inh (GCN2(Kin.Dom.2,S808G)): 25%
%Inh (GRK1): 7%
%Inh (GRK2): 0%
%Inh (GRK3): 37%
%Inh (GRK4): 0%
%Inh (GRK7): 0%
%Inh (GSK3A): 0%
%Inh (GSK3B): 1%
%Inh (HASPIN): 0%
%Inh (HCK): 0%
%Inh (HIPK1): 4%
%Inh (HIPK2): 0%
%Inh (HIPK3): 10%

Cn1cncc1-c1cc2c(Nc3ccc(OCc4ccccc4)cc3)ncnc2cn1 [GW281179]
%Inh (FLT1): 19%
%Inh (FLT3-autoinhibited): 0%
%Inh (FLT3): 0%
%Inh (FLT4): 0%
%Inh (FRK): 6%
%Inh (FYN): 28%
%Inh (GAK): 0%
%Inh (GCN2(Kin.Dom.2,S808G)): 1%
%Inh (GRK1): 0%
%Inh (GRK2): 9%
%Inh (GRK3): 33%
%Inh (GRK4): 0%
%Inh (GRK7): 0%
%Inh (GSK3A): 8%
%Inh (GSK3B): 11%
%Inh (HASPIN): 0%
%Inh (HCK): 0%
%Inh (HIPK1): 0%
%Inh (HIPK2): 0%
%Inh (HIPK3): 0%

CCCCc1nn2ncccc2c1-c1ccnc(NC2CC2)n1 [GW684374]
%Inh (FLT1): 61%
%Inh (FLT3-autoinhibited): 0%
%Inh (FLT3): 29%
%Inh (FLT4): 0%
%Inh (FRK): 0%
%Inh (FYN): 23%
%Inh (GAK): 72%
%Inh (GCN2(Kin.Dom.2,S808G)): 0%
%Inh (GRK1): 0%
%Inh (GRK2): 0%
%Inh (GRK3): 17%
%Inh (GRK4): 0%
%Inh (GRK7): 0%
%Inh (GSK3A): 4%
%Inh (GSK3B): 1%
%Inh (HASPIN): 0%
%Inh (HCK): 0%
%Inh (HIPK1): 0%
%Inh (HIPK2): 0%
%Inh (HIPK3): 8%

CCn1c(-c2ccccc2)nc2cnccc21 [SB-733416]
%Inh (FLT1): 53%
%Inh (FLT3-autoinhibited): 0%
%Inh (FLT3): 0%
%Inh (FLT4): 27%
%Inh (FRK): 27%
%Inh (FYN): 14%
%Inh (GAK): 0%
%Inh (GCN2(Kin.Dom.2,S808G)): 0%
%Inh (GRK1): 6%
%Inh (GRK2): 0%
%Inh (GRK3): 70%
%Inh (GRK4): 29%
%Inh (GRK7): 0%
%Inh (GSK3A): 0%
%Inh (GSK3B): 25%
%Inh (HASPIN): 0%
%Inh (HCK): 17%
%Inh (HIPK1): 0%
%Inh (HIPK2): 0%
%Inh (HIPK3): 10%

COc1ccc(CSc2nnc(-c3ccc4nccn4c3)o2)cc1C(F)(F)F
%Inh (FLT1): 35%
%Inh (FLT3-autoinhibited): 25%
%Inh (FLT3): 15%
%Inh (FLT4): 9%
%Inh (FRK): 0%
%Inh (FYN): 0%
%Inh (GAK): 6%
%Inh (GCN2(Kin.Dom.2,S808G)): 0%
%Inh (GRK1): 5%
%Inh (GRK2): 0%
%Inh (GRK3): 37%
%Inh (GRK4): 0%
%Inh (GRK7): 15%
%Inh (GSK3A): 93.8%
%Inh (GSK3B): 93.8%
%Inh (HASPIN): 32%
%Inh (HCK): 0%
%Inh (HIPK1): 31%
%Inh (HIPK2): 20%
%Inh (HIPK3): 5%

Nc1nccc(-c2c(-c3ccc(F)cc3)ncn2C2CCN(Cc3ccccc3)CC2)n1 [SB-219980]
%Inh (FLT1): 0%
%Inh (FLT3-autoinhibited): 18%
%Inh (FLT3): 0%
%Inh (FLT4): 0%
%Inh (FRK): 10%
%Inh (FYN): 0%
%Inh (GAK): 12%
%Inh (GCN2(Kin.Dom.2,S808G)): 1%
%Inh (GRK1): 27%
%Inh (GRK2): 36%
%Inh (GRK3): 6%
%Inh (GRK4): 0%
%Inh (GRK7): 6%
%Inh (GSK3A): 16%
%Inh (GSK3B): 11%
%Inh (HASPIN): 0%
%Inh (HCK): 9%
%Inh (HIPK1): 0%
%Inh (HIPK2): 0%
%Inh (HIPK3): 0%

CCn1c(-c2c(N)noc2C)nc2cnccc21 [SB-737856]
%Inh (FLT1): 20%
%Inh (FLT3-autoinhibited): 0%
%Inh (FLT3): 0%
%Inh (FLT4): 0%
%Inh (FRK): 11%
%Inh (FYN): 3%
%Inh (GAK): 21%
%Inh (GCN2(Kin.Dom.2,S808G)): 7%
%Inh (GRK1): 0%
%Inh (GRK2): 0%
%Inh (GRK3): 42%
%Inh (GRK4): 6%
%Inh (GRK7): 0%
%Inh (GSK3A): 0%
%Inh (GSK3B): 2%
%Inh (HASPIN): 0%
%Inh (HCK): 0%
%Inh (HIPK1): 0%
%Inh (HIPK2): 0%
%Inh (HIPK3): 0%
